Data from the supplement of paper PMC6555819.

System: RARb homodimer (NR concentration 270 nM)
Assay: PBM binding z-score (relative to random genomic background probes); higher = stronger binding; sequences stand for … in GC…GCGATTGACAGCGTAGAATGAAGG
Method in brief: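 Binding z-scores take random background probes as their reference. They come from custom Agilent 4×180K protein-binding microarrays incubated 1 h with ligand-free nuclear receptor dimers, with antibodies against each partner (one per run) detecting binding. Scanned fluorescence was regression-normalized.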

Row | Sequence | PBM binding z-score
1 | ATATGTAGGTTAGCTGGGGTCACTCAGACTAGGC | 4.11
2 | CCGACTGGGGCAAAGGTTACCCTACTCAGTACGA | 1.96
3 | CCTAGTTGGTCAAGGTCACAGACGCTATAGGTAC | 4.33
4 | TAGCCTAGGTCATTGGGCCAGTTTAGTACGCATC | 2.94
5 | CCTTACGGGTCACGATGTTATAGCACGACGAGCG | 3.21
6 | CGAACGAGGGCATGAGTTGATTGCAAATGCCGAT | 0.769
7 | TCAGACAGGTGAAGGTAAATCAGGTACGCAGTCG | 0.943
8 | AGTCAAAGTTCAGTACGAGGTAACGTAAAGCACG | 3.01
9 | CGTCCAAGGTCAGCAGTTCAGTGAAAGCGACGTG | 4.62
10 | ATCGCTAGGTAAAGTTCAGTGAAAGATCGATAGA | 2.03
11 | ATATGTATGTTAGCTGGGGTCATTCAGACTAGGC | 3.35
12 | TCTTGTAGATCAATAGAGGTTAGGAAAGTGCGCT | 0.826
13 | TCTTCTAGATCAAGCAGGTTAAGAAAGCCTGAGT | 0.111
14 | CCTGCTAGGTCATGGACAGCTAATCTACAGTATG | 2.73
15 | TCTCGGAGGACACGATAGGTCAGAGCTCGACATC | 3.02
16 | GCGACTGGGGCAAAGCAGGTTACAATAAGGTTGG | 1.15
17 | TCATATAGGTAAAGGAGAAAGTCGAACGATATGA | -0.643
18 | CGAACGAGGGCATGAGTTGATAACAAATGCCGAT | 0.641
19 | GCGACTCGGGCATCAGCAGGTTACCATAACTTAA | 0.226
20 | CCTACTGGCCCATTCAGAGGTCATTGATCATATG | 3.64
21 | GGAACGAGGGCAAGTAGATAGCAGAGTTTGATGG | 1.26
22 | TCGAGAAGGTTAGTCGGGGCATTCAGCCAACATA | 0.99
